Results taken from PubChem BioAssay AID743395 (Broad Institute, 2014).
About 480 (40%) of roughly 1,200 compounds were called active. So high a share suggests a set chosen from earlier hits. A selection follows. Potency and affinity values are given separately. Unmarked numbers belong to inactive results. How the calls were made is not given here.

assay: HepG2 cell cytotoxicity, dose response, cytotoxicity control, CellTiter-Glo luminescence, cherry-pick, set 2 (AID 743395); settings: HepG2 viability, CellTiter-Glo ATP luminescence, 72 h; series mostly up to 26 µM; activity change, negative = cytotoxicity: at the top concentration;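 further: 0% = neutral control wells and -100% = positive control wells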

| Structure (SMILES) | activity change, negative = cytotoxicity [%] |
| --- | --- |
| COc1cc(C(=O)Nc2ccc(C)cc2)c2ccccc2n1 | -19.8 |
| CCOc1ccc(NC(=O)c2ccccc2NC(=O)CNC2CCCC(C)C2C)cc1 (stereo not drawn) | -17.5 |
| COc1ccc(OCC(=O)N/N=C/C=C/c2ccccc2)cc1 | -18.5 |
| COc1ccc2[nH]c(C(=O)N/N=C/c3ccc(OC)c(O)c3)cc2c1 | -38.9 |
| CC(C)C[C@@H](COCc1ccc(C(F)(F)F)cc1)N1CCN(C(=O)c2ccc(C(F)(F)F)cc2)CCC1=O | -2.18 |
| CN(CC(=O)NCCc1ccc(S(N)(=O)=O)cc1)CC(=O)Nc1ccc(Cl)c(C(F)(F)F)c1 | -9.46 |
| Nc1c2c(nc3ccccc13)CCCC2 | -14.5 |
| CCOC1=C2CN(S(=O)(=O)c3ccc(C)cc3)CC[C@@H]2N(S(=O)(=O)c2ccc(C)cc2)[C@H](c2ccccc2)C1 | -4.36 |
| CCOC(=O)C1CCCN(c2nc3ccccc3nc2NS(=O)(=O)c2ccc(C)cc2)C1 (stereo not drawn) | 1.03 |
| C[C@H]1C[C@H]2[C@@H]3CCC4=CC(=O)C=C[C@]4(C)[C@@]3(F)[C@@H](O)C[C@]2(C)[C@@]1(O)C(=O)CO | -7.75 |
| Cc1ccc(-c2ccc3c(c2)O[C@@H](CN(C)C(=O)Nc2ccc(F)cc2)[C@@H](C)CN([C@H](C)CO)S3(=O)=O)cc1 | -17.6 |
| COc1cccc(S(=O)(=O)N(C)C[C@@H]2Oc3cc(C4=CCCC4)ccc3S(=O)(=O)N([C@@H](C)CO)C[C@H]2C)c1 | -21.8 |
| Cc1ccc(-c2ccc3c(c2)O[C@@H](CN(C)C(=O)Nc2ccc(F)cc2)[C@@H](C)CN([C@@H](C)CO)S3(=O)=O)cc1 | -12.3 |
| C[C@H]1CN([C@@H](C)CO)S(=O)(=O)c2ccc(C3=CCCCC3)cc2O[C@@H]1CN(C)C(=O)Cc1ccncc1 | 3.8 |
| Cc1ccc(-c2ccc3c(c2)O[C@H](CN(C)C(=O)Nc2ccc(C(F)(F)F)cc2)[C@@H](C)CN([C@@H](C)CO)S3(=O)=O)cc1 | -20.4 |
| C[C@@H]1CN([C@H](C)CO)S(=O)(=O)c2ccc(-c3ccc(C#N)cc3)cc2O[C@H]1CN(C)Cc1cccc(F)c1 | -25 |
| Cc1ccc(-c2ccc3c(c2)O[C@H](CN(C)C(=O)Nc2ccc(F)cc2)[C@@H](C)CN([C@@H](C)CO)S3(=O)=O)cc1 | -26.1 |
| C[C@@H]1CN([C@H](C)CO)S(=O)(=O)c2ccc(-c3ccc(C#N)cc3)cc2O[C@H]1CN(C)Cc1ccccn1 | -29.9 |
| CC(=O)c1c(C)[nH]c(C(=O)OCc2nnc(-c3ccc([N+](=O)[O-])cc3)o2)c1C | -3.63 |
| C[C@@H]1CN([C@@H](C)CO)S(=O)(=O)c2ccc(-c3ccc(C#N)cc3)cc2O[C@H]1CN(C)Cc1cccc(F)c1 | -16.8 |
| C[C@@H]1CN([C@@H](C)CO)S(=O)(=O)c2ccc(C#Cc3ccc(F)cc3)cc2O[C@H]1CN(C)C(=O)c1ccccn1 | -1.22 |
| Cc1ccc(-c2ccc3c(c2)O[C@H](CN(C)C(=O)Nc2ccc(C(F)(F)F)cc2)[C@H](C)CN([C@@H](C)CO)S3(=O)=O)cc1 | -3.43 |
| C[C@@H]1CN([C@H](C)CO)S(=O)(=O)c2ccc(C#CC3CC3)cc2O[C@H]1CN(C)Cc1ccccn1 | -21.7 |
